Broadly, the AC50 is the concentration at which the activity in the assay is half-maximal.

Records with an inconclusive call do not appear. Activity calls are given as the source filed them. The calls were made as follows, unless noted: active = hit-call score of the fitted dose curve at least 0.9, where 1 is the maximum; inconclusive = response in the unintended direction; inactive = score below 0.9.

The values below come from PubChem BioAssay (EPA / NIEHS).

The nature of assay [1]: CCTE_Shafer_MEA_acute_LDH: CCTE's Lactate Dehydrogenase Assay for Cytotoxicity in the Neural Acute Assay, Shafer Lab (AID 2284086).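 Also: active means LDH release rises above DMSO vehicle level.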 The procedure, abridged:
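Cytotoxicity readout: spectrophotometric LDH activity in supernatant of rat primary cortical neurons, post-plating day 13 or 15, sampled after 40 min compound exposure; signal gain relative to DMSO baseline.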

Assay [2] is described as follows: CCTE_Shafer_MEA_acute_AB: CCTE's Alamar Blue Assay for Cytotoxicity in the Neural Acute Assay, Shafer Lab (AID 2284069).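 Also: active compounds lower the viability signal compared with DMSO wells.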 The method, boiled down: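 Primary rat cortical neurons on MEA plates, exposed acutely after baseline recording on day 13 or 15 post-plating. Viability by CellTiter Blue resazurin reduction (1:6 reagent dilution), fluorescence 544/590 nm; loss of signal versus DMSO.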
(In general: The colour change of resazurin is a common sign of viable cells or microbes.)

Another assay has as its system DIO2 (gene 1734). Put plainly: CCTE_GLTED_hDIO2: CCTE's human Deiodinase 2 (DIO2) Inhibition Assay, Great Lakes Toxicology and Ecology Division (GLTED) Lab (AID 2284050). The procedure, abridged: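 Triplicate cell-free incubations (3 h) of human DIO2 with chemical preceded colorimetric Sandell-Kolthoff quantitation of liberated iodide; DMSO served as negative control for curve fitting.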

The subject of another assay is DIO3 (gene 1735). The experiment in a line: CCTE_GLTED_hDIO3: CCTE's human Deiodinase 3 (DIO3) Inhibition Assay, Great Lakes Toxicology and Ecology Division (GLTED) Lab (AID 2284055).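 Also: potency is for inhibition seen as loss of released iodide signal.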 The procedure, abridged:
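Steps: incubate adenovirus-produced hDIO3 with chemical for 3 hours; detect freed iodide via cerium-arsenic Sandell-Kolthoff colorimetry; compare with DMSO baseline.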

The nature of assay [3]: CCTE_Shafer_MEA_dev_inter_network_spike_interval_mean: CCTE's Neural Network Formation Assay for Mean Inter-network Spike Interval, Shafer Lab (AID 2284047; active = hit-call score of the fitted dose curve at least 0.9, where 1 is the maximum; inactive = score below 0.9;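 as to AC50: potency for a decrease in mean inter-network spike interval below DMSO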). The method, boiled down:
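Primary rat cortical neurons on 16-electrode MEA wells, exposed from plating day 0 through DIV 12, compound renewed at DIV 5 and 9 media changes. Mean interval between network-spike peaks recorded DIV 5, 7, 9, 12; collapsed as trapezoidal AUC, fitted downward versus DMSO.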

Assay [4] can be described thus: CCTE_Shafer_MEA_dev_network_spike_number: CCTE's Neural Network Formation Assay for Number of Network Spikes, Shafer Lab (AID 2284048; active = hit-call score of the fitted dose curve at least 0.9, where 1 is the maximum; inactive = score below 0.9;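 also: synchronized bursts across electrodes counted on days 5 7 9 12 and integrated as AUC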;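 as to AC50: fit as a loss of signal meaning fewer network spikes than DMSO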). The method, boiled down:
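Number of network spikes (coordinated firing across electrodes) recorded on days 5, 7, 9 and 12 and summarised as area under the curve. Rat cortical cultures on MEA, continuous compound exposure with full medium/treatment exchange at DIV 5 and 9.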

Assay [5] in a line: CCTE_Shafer_MEA_dev_network_spike_peak: CCTE's Neural Network Formation Assay for Mean Number of Electrodes in Network Spike, Shafer Lab (AID 2284049; active = hit-call score of the fitted dose curve at least 0.9, where 1 is the maximum; inactive = score below 0.9;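 as to AC50: fitted for loss of signal meaning fewer electrodes in network spikes than DMSO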). The method, boiled down: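 Rat cortical primary culture, 1.5 x 10^5 cells/well, 48-well MEA (16 electrodes/well). Dosing day 0 through DIV 12, full media/compound exchange DIV 5, 9. AxIS adaptive spike detection; AUC over days 5/7/9/12; loss-of-signal vs DMSO.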

Assay [6] is described as follows: CCTE_Shafer_MEA_dev_spike_duration_mean: CCTE's Neural Network Formation Assay for Mean Spike Duration, Shafer Lab (AID 2284051; active = hit-call score of the fitted dose curve at least 0.9, where 1 is the maximum; inactive = score below 0.9;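 also: mean network spike duration pooled as area under curve over DIV 5 to 12 recordings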;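 as to AC50: potency for a decrease in mean network spike duration versus DMSO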). The procedure, abridged:
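Primary rat cortical neurons on 16-electrode MEA wells (PEI-coated, laminin in plating drop), exposed from plating through DIV 12 with compound renewed at DIV 5 and 9. Mean network-spike duration recorded DIV 5, 7, 9, 12; trapezoidal AUC across days, DMSO baseline.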

Assay [7] can be described thus: CCTE_Shafer_MEA_dev_network_spike_duration_std: CCTE's Neural Network Formation Assay for Standard Deviation of Network Spike Duration, Shafer Lab (AID 2284052; active = hit-call score of the fitted dose curve at least 0.9, where 1 is the maximum; inactive = score below 0.9;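 also: area under curve of spike duration SD across recording days 5 to 12; hits are decreases in network spike duration SD versus DMSO vehicle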). The procedure, abridged: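 Primary rat cortical neurons on PEI-coated 16-electrode MEA wells, exposed from plating day 0 through day 12 with compound renewed at DIV 5 and 9. Network spike duration SD recorded on days 5, 7, 9, 12, collapsed as trapezoidal AUC; loss-of-signal fit versus DMSO.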

Assay [8] can be described thus: CCTE_Shafer_MEA_dev_per_network_spike_spike_number_mean: CCTE's Neural Network Formation Assay for Mean Number of Spikes in a Network Spike, Shafer Lab (AID 2284053; active = hit-call score of the fitted dose curve at least 0.9, where 1 is the maximum; inactive = score below 0.9;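 as to AC50: fitted as decrease in spikes per network spike relative to DMSO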). The procedure, abridged:
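Primary rat cortical neurons on 48-well, 16-electrode MEA plates were exposed from plating to DIV 12, with dosing renewed on DIV 5 and 9. Spikes per network spike (0.05 s peak window) were recorded on DIV 5, 7, 9 and 12 and collapsed as trapezoidal AUC versus DMSO.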

A short description of assay [9]: CCTE_Shafer_MEA_dev_per_network_spike_spike_percent: CCTE's Neural Network Formation Assay for Percent of Spikes in a Network Spike, Shafer Lab (AID 2284054; active = hit-call score of the fitted dose curve at least 0.9, where 1 is the maximum; inactive = score below 0.9). The procedure, abridged: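 Metric: fraction of spikes falling in a 0.05 s window at network-spike peaks. Recordings were made on days 5, 7, 9 and 12 and collapsed by trapezoidal AUC. Cultures were rat cortical neurons on MEA plates, dosed continuously from plating, re-dosed at media changes.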

Assay [10] can be described thus: CCTE_Shafer_MEA_dev_LDH: CCTE's Lactate Dehydrogenase Assay for Cytotoxicity in the Neural Network Formation Assay, Shafer Lab (AID 2284068).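 Also: exposure for twelve days from plating with re-dosing on DIV 5 and 9.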 The procedure, abridged: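 Primary rat cortical neurons were plated on PEI/laminin MEA plates and exposed from day 0 for twelve days, with compound renewed at DIV 5 and 9. Cytotoxicity was determined by spectrophotometric LDH assay relative to DMSO.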

Assay [11] can be described thus: CCTE_Shafer_MEA_dev_AB: CCTE's Alamar Blue Assay for Cytotoxicity in the Neural Network Formation Assay, Shafer Lab (AID 2284083).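 Also: twelve days of exposure from plating with re-dosing on DIV 5 and 9.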 The method, boiled down: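 Primary rat cortical neurons on PEI-coated 48-well MEA plates, 1.5 x 10^5 cells/well in laminin drop; compound exposure from day 0 of plating for twelve days, renewed at medium changes on DIV 5 and 9. Viability read as resazurin reduction by fluorescence, relative to DMSO.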

Assay [12] is described as follows: CCTE_Shafer_MEA_dev_mutual_information_norm: CCTE's Neural Network Formation Assay for Mutual Information Normalization, Shafer Lab (AID 2284091; active = hit-call score of the fitted dose curve at least 0.9, where 1 is the maximum; inactive = score below 0.9;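 as to AC50: mutual information between electrodes summarised as area under curve across four recording days; potency is for a decrease in mutual information relative to DMSO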). The procedure, abridged:
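Shared information across electrodes, tracked on days 5, 7, 9 and 12 of network development and collapsed as trapezoidal area under the curve. Rat cortical cultures were treated continuously from plating, with treatment renewed at feeds on DIV 5 and 9; DMSO baseline, negative-direction fit.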

Assay [13] can be described thus: CCTE_Shafer_MEA_dev_correlation_coefficient_mean: CCTE's Neural Network Formation Assay for Mean Correlation Coefficient, Shafer Lab (AID 2284093; active = hit-call score of the fitted dose curve at least 0.9, where 1 is the maximum; inactive = score below 0.9;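 as to AC50: well mean pairwise spike train correlation integrated as AUC over recording days 5 to 12; potency fitted for loss of correlation relative to DMSO vehicle wells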). The method, boiled down:
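Spontaneous activity recorded on days 5, 7, 9 and 12 post-plating; pairwise spike correlations are averaged across active electrodes and collapsed to an area-under-curve. Rat cortical cultures are dosed from plating through 12 days, with compound renewed at media changes.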

Assay [14] is described as follows: IUF_NPC1b_proliferation_BrdU_72hr: Leibniz Research Institute for Environmental Medicine (IUF) 72-hour Neural Progenitor Cell Bromodeoxyuridine (BrdU) Proliferation Assay (NPC1b) (AID 2284207; active = hit-call score of the fitted dose curve at least 0.9, where 1 is the maximum; inactive = score below 0.9). The method, boiled down:
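Human fetal cortex-derived (GW 16-19) neural progenitor spheres, 0.25-0.35 mm, one per well in EGF/FGF proliferation medium, exposed to compound for 72 h at 37C, pH 7.2-7.6. BrdU incorporation over the final 16 h read by luminescence ELISA, relative to DMSO.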

A short description of assay [15]: IUF_NPC1a_proliferation_area_72hr: Leibniz Research Institute for Environmental Medicine (IUF) 72-hour Neural Progenitor Cell Proliferation Area Assay (NPC1a) (AID 2284208; active = hit-call score of the fitted dose curve at least 0.9, where 1 is the maximum; inactive = score below 0.9). The procedure, abridged: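 Read-out: increase in sphere area over 72 h by automated phase-contrast imaging, fitted in positive direction versus DMSO baseline. One hNPC sphere (0.25-0.35 mm) per well in EGF/FGF medium; growth-factor withdrawal served as positive control.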

Assay [16] in a line: IUF_NPC1_viability_72hr: Viability Assessment at 72 hours in the Leibniz Research Institute for Environmental Medicine (IUF) Neural Progenitor Cell Proliferation Assay (NPC1) (AID 2284209; active = hit-call score of the fitted dose curve at least 0.9, where 1 is the maximum; inactive = score below 0.9). The method, boiled down: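 Three-day continuous exposure of human neural progenitor spheres under EGF/FGF-driven proliferation; cell viability scored by alamar blue signal versus DMSO.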

Assay [17] can be described thus: CCTE_Mundy_HCI_Cortical_Synap_Neur_Matur_NeuriteSpotCountPerNeuriteLength: CCTE's Synaptogenesis and Neurite Maturation Assay in rat cortical cells for Neurite Spot Count per Neurite Length, Mundy Lab (AID 2284210; active = hit-call score of the fitted dose curve at least 0.9, where 1 is the maximum; inactive = score below 0.9). The method, boiled down:
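Synaptophysin spots per unit neurite length, measured by automated imaging of MAP2/synaptophysin/Hoechst-stained neurons. Cultures from rat cortex received chemical at DIV 7 with media change through DIV 12; glial growth arrested by AraC at DIV 5; DMSO baseline.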

The nature of assay [18]: CCTE_Mundy_HCI_Cortical_Synap_Neur_Matur_BPCount: CCTE's Synaptogenesis and Neurite Maturation Assay in rat cortical cells for Branch Point Count, Mundy Lab (AID 2284211; active = hit-call score of the fitted dose curve at least 0.9, where 1 is the maximum; inactive = score below 0.9). The method, boiled down:
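In this multiplexed morphology assay, cortical cells from rat receive chemicals at DIV 7 and are fixed at DIV 12, then immunostained and imaged; branch points are counted, with DMSO as baseline.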

On to `CC[Si](OC(C)=O)(OC(C)=O)OC(C)=O`, for which the compound was called inactive in assay [1].
As for `Cc1cc(C2(c3cc(C)c(O)cc3C)OS(=O)(=O)c3ccccc32)c(C)cc1O`, the compound was classed as inactive in [2] and in assay [1].
Consider `C=CCOC(=O)CCC1CCCCC1`, for which, in [1], the compound was classed as inactive.
Take `CCCCCCCCCCCCN`: the outcome in the assay with DIO2 (gene 1734) was inactive. Further, in the assay with DIO3 (gene 1735), the AC50 was 141 µM (active).
`CC(=O)OCCC(C)CC(C)(C)C` (centres undefined): in [1], the result was inactive.
The same measure, in the same setting: to `COc1cc(C=O)ccc1OC(=O)C(C)C` belongs “inactive”.
In the case of `CN(C)C(=N)N=C(N)N`, the compound was classed as inactive in assay [3], in assay [4], in assay [5], in [6], in assay [7] and in assay [8]. Besides, the call in assay [9], in assay [10], in [11], in assay [1], in assay [12] and in assay [13] was inactive. For the same compound, the call in assay [14], in assay [15], in assay [16] and in [17] was inactive. For the same compound, the AC50 in assay [18] was 18.1 µM (active).
For the compound `CCC(=O)/C=C/C1C(C)=CCCC1(C)C` (centres undefined), the figures for the AC50 in the assay on DIO2 (gene 1734) and in the assay with DIO3 (gene 1735) were 93.1 µM (active) and 56.6 µM (active), respectively.
The like results for `O=C(Oc1ccccc1)c1ccc(O)cc1` were, in that order, 72.2 µM (active) and 52.9 µM (active).
Regarding `CCCCCCCCCCCCCCCC(=O)OC[C@H](O)[C@H]1OC(=O)C(O)=C1O`, the AC50 is 27.5 µM (active) in the assay with DIO2 (gene 1734) and 4.09 µM (active) in the assay on DIO3 (gene 1735).
Regarding `N#Cc1ccc(CC(=NNC(=O)Nc2ccc(OC(F)(F)F)cc2)c2cccc(C(F)(F)F)c2)cc1`, the AC50 in [3] is 0.634 µM (active); in assay [4], 0.763 µM (active); in [5], 1.12 µM (active); in [6], 0.685 µM (active); in [7], 0.525 µM (active); in assay [8], 1.08 µM (active). In addition, the AC50 in [10] was 15 µM (active); in [12], 0.672 µM (active); in [13], 2.8 µM (active). In addition, the compound was classed as inactive in assay [9], in assay [11], in [14], in [15], in assay [16] and in assay [17]. The compound was classed as inactive in assay [18].
For `NCCNCCN`, the result in assay [2] and in assay [1] was inactive.
In the case of `C[C@H]1C[C@@H]2[C@H]([C@@H](O)C[C@@]3(C)[C@H]2CC[C@]3(O)C(=O)CO)[C@@]2(C)C=CC(=O)C=C12`, the compound was called inactive in [2] and in assay [1].
Take `OC1OC[C@@H](O)[C@H](O)[C@H]1O` (some centres undefined): the call in assay [1] was inactive.
Take `CC(C)=CCCC(C)=CCCC(C)=CCO`: the AC50 with DIO2 (gene 1734) was 28.5 µM (active); with DIO3 (gene 1735), 17.9 µM (active).
Regarding `OC[C@H]1O[C@H](O[C@]2(CCl)O[C@H](CCl)[C@@H](O)[C@@H]2O)[C@H](O)[C@@H](O)[C@H]1Cl`, the compound was called inactive in assay [2] and in assay [1].
Turning to `CC(C)(COC(=O)c1ccccc1)COC(=O)c1ccccc1`, the compound was called inactive in assay [2] and in assay [1].
For `CCCCCCCCC=O`, the compound was called inactive in assay [2] and in [1].
Turning to `CCCCCCCCCCCCCC(=O)O`, the AC50 with DIO2 (gene 1734) is 100 µM (active); in the assay on DIO3 (gene 1735), 156 µM (active).
Turning to `C=C[Si](OCC)(OCC)OCC`, the compound was called inactive in assay [2] and in assay [1].
As for `CCC(=O)OCc1ccccc1`, the outcome in [1] was inactive.
For the compound `c1ccc2c(c1)c1cccc3ccc4cccc2c4c31`, the AC50 in assay [3] is 18.6 µM (active). Further, the call in [4], in assay [5], in assay [6], in assay [7], in [8] and in [9] was inactive. For the same compound, the result in [10], in assay [11], in assay [12] and in assay [13] was inactive.
On to `O=Nc1ccc(Nc2ccccc2)cc1`, for which the AC50 was 64.2 µM (active) in the assay on DIO2 (gene 1734) and 55.1 µM (active) in the assay with DIO3 (gene 1735).
As for `CC(=O)[C@H]1CC[C@H]2[C@@H]3CC=C4C[C@@H](O)CC[C@]4(C)[C@H]3CC[C@]12C`, the compound was called inactive in [1].
